# High-throughput results from PubChem.
# G9a inh: G9a (human) methyltransferase inhibition; Q96KQ7; Potency, µM (highest dose often 102 µM), for inactives: at the top dose activity, negative = inhibition, actives largely listed as inhibitors; AID 504332; G9a H3K9 monomethylation, AlphaScreen, 2 h; 8.8% of 350,000 active; also: potency is read from the fitted curve at half-maximal effect; % is scaled to controls: 0 for no effect and ±100 for the full control effect; nearly all actives have a fitted effect of over 75% in size
# Target sequence (Q96KQ7 913-1193 limits assumed): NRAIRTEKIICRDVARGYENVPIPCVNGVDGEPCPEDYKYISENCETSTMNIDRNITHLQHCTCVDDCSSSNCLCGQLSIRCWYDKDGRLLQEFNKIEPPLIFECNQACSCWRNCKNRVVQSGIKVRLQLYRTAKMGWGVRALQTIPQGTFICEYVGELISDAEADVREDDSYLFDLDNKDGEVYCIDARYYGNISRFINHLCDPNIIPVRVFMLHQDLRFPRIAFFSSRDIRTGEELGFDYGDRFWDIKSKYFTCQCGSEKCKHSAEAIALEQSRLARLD
#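 Chemiluminescent proximity detection of H3K9 monomethylation, read after 10 min bead incubation in the dark. Reaction: 20 nM G9a, 500 nM biotin-H3K9 peptide, 20 uM SAM cofactor, 2 h, room temperature, following 15 min enzyme-compound preincubation.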
# BAZ2B inh: BAZ2B (human) inhibition; Q9UIF8; AlphaScreen BAZ2B-H3K14Ac peptide displacement; Potency, µM (highest dose often 114 µM), without a hit: at the top dose activity change, negative = inhibition, actives largely listed as inhibitors; 4.4% of 360,000 active; AID 504333; also: potency is read from the fitted curve at half-maximal effect; % is scaled to controls: 0 for no effect and ±100 for the full control effect; nearly all actives have a fitted effect of over 60% in size
#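 Multi-concentration screen (max 110 uM) measuring displacement of acetylated histone H3 peptide from BAZ2B by AlphaScreen, using 50 nM protein, 50 nM peptide and 10 ug/mL streptavidin donor plus Ni-chelate acceptor beads.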
# JMJD2A Tudor: blocks the human JMJD2A Tudor domain. O75164. AlphaScreen JMJD2A-Tudor / H3K4me3 peptide binding. Potency, µM (highest dose often 114 µM), for the others: at the top dose activity change, negative = inhibition, hits mostly inhibitors. 4.4% of 390,000 active. AID 504339; also: potency is read from the fitted curve at half-maximal effect; % is scaled to controls: 0 for no effect and ±100 for the full control effect; nearly all actives have a fitted effect of over 50% in size
# L3MBTL1 inh: inhibitors of human L3MBTL1 | AlphaScreen L3MBTL1–H3K9me1 peptide binding | Potency, µM (top dose mostly 57.1 µM), without a hit: at the highest dose activity, negative = inhibition, actives largely listed as inhibitors | 0.66% of 230,000 active | AID 485360; also: potency is read from the fitted curve at half-maximal effect; % is scaled to controls: 0 for no effect and ±100 for the full control effect; nearly all actives have a fitted effect of over 60% in size
#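 L3MBTL1 50 nM + b-AHA-H3(1-15)K9me1 75 nM, 30 min RT; compound added, 30 min RT; streptavidin donor/Ni-chelate acceptor beads 10 ug/mL each final, 30 min RT dark; AlphaScreen read.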
# HP1b binding inh: blocks HP1-beta chromodomain binding to methylated histone tails; P83916; AlphaScreen HP1-beta / biotin-H3K9me3 peptide binding; Potency, µM (doses to about 114 µM), without a hit: at the highest dose activity change, negative = inhibition, hits mostly inhibitors; 0.56% of 390,000 active; also: potency is read from the fitted curve at half-maximal effect; nearly all actives have a fitted effect of over 70% in size
# Target sequence (P83916 whole entry, looked up): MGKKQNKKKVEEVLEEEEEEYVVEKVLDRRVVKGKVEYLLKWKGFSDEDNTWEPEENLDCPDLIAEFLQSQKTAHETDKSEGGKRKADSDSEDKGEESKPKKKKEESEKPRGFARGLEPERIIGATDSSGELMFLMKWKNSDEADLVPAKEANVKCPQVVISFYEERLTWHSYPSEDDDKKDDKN
#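 Compound inhibition of the preformed complex between 50 nM HP1-beta and 50 nM biotinylated H3K9me3 peptide was read by AlphaScreen. Buffer was PBS pH 7.4 with 0.01% Tween-20. Incubations ran 30 min at room temperature, with 10 ug/mL donor/acceptor beads.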
# PI5P4K alpha inh: inhibitors of human PI5P4K alpha; PI5P4Kalpha enzyme, ADP-Glo luminescence, 60 min; active compounds read low; AID 652105; max response, %; 1.2% of 330,000 active; P48426; active = max response of -50% or lower; inconclusive = between -30% and -50%; inactive = -30% or higher; also: value at the top dose of about 77 µM; % is scaled to controls: 0 for no effect and ±100 for the full control effect
#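 Quantitative HTS of the MLSMR library against PI5P4Kalpha with substrate. ATP added last at 5 microM final; room temperature, 60 minutes. Remaining ATP depleted, ADP converted and read as luminescence.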
# The depositor's hits bear a star; ? = inconclusive; . = no result given; [ ] = remark or other dose. Sampled rows, rich in hits. Any-hit rate of the full collection: about 11%. Unless noted, calls follow the shape of the dose curve; as a rule, active = well fitted inhibition curve with a large enough effect; inconclusive = small, poorly fitted or top-dose-only effect; inactive = no such curve, though single readings can be large or run the other way.
SMILES,G9a inh,BAZ2B inh,JMJD2A Tudor,L3MBTL1 inh,HP1b binding inh,PI5P4K alpha inh
O=S(=O)(Nc1ccc(N2CCCCC2)cc1)c1cccc2cccnc12,16µM*,?,-36%,-17%,?,0
Cn1c(-c2ccc(C(C)(C)C)cc2)n[nH]c1=S,2µM*,1%,22µM*,-9%,-25%,-17
Cc1oc(C(C)(C)C)cc1C(=O)Nc1cccc(/C=C\C(=O)O)c1,-20%[59 µM],?,-27%,3%,14%,5
Fc1cc(F)cc(-c2oncc2-c2nnnn2-c2ccccc2)c1,7%[59 µM],3%,79µM*,9%,3%,2
O=[N+]([O-])c1ccc(C(c2sc3nc(-c4ccco4)nn3c2O)N2CCC3(CC2)OCCO3)cc1 (centres undefined),?,-26%,-16%,.,-7%,.
COc1cc(C2/C(=C(\O)c3ccc4c(c3)OCCO4)C(=O)C(=O)N2Cc2ccco2)ccc1O (centres undefined),50µM*,-34%,-29%,.,5%,5
Nc1nc(CN2CCN(c3ccccn3)CC2)nc(Nc2ccc(Cl)cc2)n1,50µM*,50µM*,?,-28%,13%,-7
O=C1CN(C(=O)COC(=O)c2ccc(N3CCCCCC3)c([N+](=O)[O-])c2)c2ccccc2N1,40µM*,?,?,-24%,?,-5
Oc1ccccc1C(=S)N1CCN(C(=S)c2ccccc2O)CC1,3.5µM*,6%,-33%,.,?,-10
N#Cc1c(-n2ncnc2-c2cccc(Br)c2)sc2c1CCCCC2,0%[59 µM],-11%,?,.,-9%,.
O=C(CSc1nnc2n1CCCN2)c1ccc([N+](=O)[O-])cc1,40µM*,-38%,?,-7%,-1%,-12
O=C(NC1CCCCC1)c1c2c(nc3ccccc13)CCC2,?,50µM*,-24%,-12%,25%,?
N#C/C(=N\Nc1ccc([N+](=O)[O-])cc1)C(N)=S,.,14µM*,28µM*,.,35µM*,?
CCCN(CCC)C1=CC(=[N+]2CCCC2)CC(C)(C)C1,1.8µM*,-13%,?,-14%,-14%,-12
COc1ccc(/C=C/C(=O)NCC(=O)N=Nc2c(O)[nH]c3ccc([N+](=O)[O-])cc23)cc1,?,79µM*,?,.,3%,-18
CC(=O)c1ccc(NC(=O)Cn2c3ncccc3c(=O)n2-c2ccc(C)cc2)cc1,-40%[59 µM],3%,-10%,.,43%,.
Cc1ccc2c(c1)-c1c(c(C(=O)N3CCN(c4cc(C)ccc4C)CC3)nn1C)CS2,-25%[12.7 µM],-22%,-14%,.,28%,.
CC1CCN(c2cc3c(cc2F)c(=O)c(S(=O)(=O)c2cccc(Cl)c2)cn3Cc2ccccc2)CC1,0%[59 µM],-1%,-19%,.,16%,.
N#Cc1cccc(NC(=O)C2CCN(S(=O)(=O)c3ccc4[nH]c(=O)ccc4c3)CC2)c1,-3%[59 µM],0%,-2%,.,25%[57 µM],.
CCc1c(C)nc2nncn2c1Nc1ccc(C)c(F)c1,4%[59 µM],1%,-14%,.,33%,.
COc1ccc(C)cc1NC(=O)NCc1ccc2c(c1)CCN2C(=O)c1ccccc1,-20%[59 µM],-26%,-12%,.,-7%[57 µM],.
COc1ccccc1NC(=S)NCCc1ccc(OC)c(OC)c1,?,-19%,-9%,.,1%,2
CN(C)S(=O)(=O)c1cccc(-c2csc(=Nc3ccccc3)n2CCCN2CCOCC2)c1,50µM*,32µM*,50µM*,0%,?,-7
Cc1c(C(=O)N/N=C/c2ccc(N3CCOCC3)cc2)nc2ccccn12,-5%,-4%,-6%,.,42%,-4
O=C(COc1ccc(Cl)cc1Cl)NCCCn1ccnc1,-50%[12.7 µM],-30%,-18%,.,34%,2
SMILES,G9a inh,BAZ2B inh,JMJD2A Tudor,L3MBTL1 inh,HP1b binding inh,PI5P4K alpha inh
CNC1=C([N+](=O)[O-])CC([N+](=O)[O-])=C(N2CCNCC2)N1C,45µM*,-1%,-12%,15%,9%,-15
CC1=CC(c2ccc(Cl)cc2)n2nc(NC(=O)CCCC(=O)O)nc2N1 (centres undefined),50µM*,?,25µM*,.,-3%,5
CCOc1ccc(NC(=O)c2ccc3c(SCC(=O)O)c4c(nc3c2)CCCC4)cc1,-9%,-21%,-9%,2%,20%,-9
COc1cccc(CNC(=O)C2CCN(C(=O)c3sccc3-n3cccc3)CC2)c1,-32%[59 µM],?,-14%,.,17%,.
CC(C)NC(=O)N1CC[C@@]2(CCCN(C(=O)c3cnccn3)C2)C1,1%[12.7 µM],.,.,.,.,.
CC(C)[C@H](NC(=O)c1ccccc1)C(=O)O,2%[59 µM],-13%,-18%,.,1%,-3
Cc1ccc2cccc(NC(=O)c3ccc(-c4cccc(Cl)c4)o3)c2n1,4%[59 µM],-9%,-1%,.,13%,.
O=c1cc2c(n[nH]1)CCCC2,?,?,56µM*,1%,22%,3
CS(=O)(=O)C1=NSC2=NC(=O)/C(=C\c3ccc(OS(=O)(=O)c4ccccc4)cc3)C(=N)N21,.,50µM*,?,.,-10%,-62*
CCC(=O)Nc1nnc(S(=O)(=O)N(C)Cc2ccccc2)s1,-6%[59 µM],0%,-20%,.,19%,.
Cc1ccc(CSC2=Nc3ccccc3C3=NC(CC(=O)NCc4ccco4)C(=O)N23)cc1 (centres undefined),?,50µM*,?,?,9%,?
Cc1sc2nc(SCC(=O)Nc3cccc(C(=O)O)c3)[nH]c(=O)c2c1C,25µM*,-6%,-23%,-9%,-14%,-73*
CC(=O)Nc1ccc(NC(=O)CSc2nnc(NC(=O)C3CC(=O)N(c4ccccc4)C3)s2)cc1 (centres undefined),40µM*,-17%,-12%,.,52%,-2
COC(=O)C1=C(C)N(C2CCCCC2)C(=O)/C1=C\c1cccs1,3.2µM*,3.2µM*,?,.,-33%,9
Cc1cccc(NC(=O)CCn2cnnn2)c1C,11%[59 µM],-13%,-14%,.,12%,.
Cc1ccc(NC2=C/C(=N/S(=O)(=O)c3cccs3)c3ccccc3C2=O)cc1,2.8µM*,?,-28%[57.1 µM],?,?,-23
Cc1ccc(S(=O)(=O)N(CC(=O)Nc2ccc(F)cc2F)Cc2ccc(F)cc2)cc1,-5%[59 µM],-19%,-1%,.,49%,.
COc1ccc(NC(=O)C2CSC3c4ccccc4C(=O)N23)cc1 (centres undefined),28µM*,?,-19%,-3%,13%,-5
CC(=O)Oc1ccc2cc(-c3nc4c(s3)CCc3ccccc3-4)c(=O)oc2c1,.,.,-1%[57.1 µM],.,34%[57 µM],.
CCCCOc1ccc(S(=O)(=O)NC(=O)C2(C)CCN2C(=O)Cc2ccccc2Cl)cc1 (centres undefined),.,.,.,.,.,4
O=C1C(=O)N(Cc2ccccc2)C(c2cccc(O)c2)/C1=C(\O)c1ccc2c(c1)OCCO2 (centres undefined),45µM*,56µM*,-11%,.,35%,-3
c1ccc(Nc2cccc(Nc3ccccc3)n2)cc1,7.9µM*,45µM*,56µM*,.,?,-3
